# Results filed as inconclusive are left out. A call without a number means that no potency is given here. Active and inactive are the calls of the source. Calls follow the shape of the full dose curve.
# Assay: qHTS assay for small molecule disruptors of the mitochondrial membrane potential - cell viability (AID 720634); also: nearly all actives have a fitted effect of over 20% in size
# Conditions: HepG2 viability, ATP luminescence (CellTiter-Glo), 1 h; series mostly up to 83.2 µM
# From the text: U.S. Tox21 Program National Center for Advancing Translational Sciences [NCATS] NIH Chemical Genomics Center [NCGC] U.S. Environmental Protection Agency [EPA] National Institutes of Environmental Health Sciences [NIEHS] National Toxicology Program [NTP] U.S. Food and Drug Administration [FDA] Tox21 Assay Overview: Mitochondrial membrane potential (MMP), one of the parameters for mitochondrial function, is generated by mitochondrial electron transport chain that creates an electrochemical gradient by a series of redox reactions. This gradient drives the synthesis of ATP, a crucial molecule for various cellular processes. Measuring MMP in living cells is commonly used to assess the effect of chemicals on mitochondrial function; decreases in MMP can be detected using lipophilic cationic fluorescent dyes. […] The dye accumulates in the mitochondria of healthy cells as aggregates, with red fluorescence. The mitochondrial potential decreases and the dye could not accumulate in the mitochondria and remains in the cytoplasm in monomers, with green fluorescence. In addition to the mitochondrial potential assay, these cells were also used to test the cytotoxicity by determining the cell viability in the culture based on the quantitation of ATP present. The cytotoxicity was measured in the same assay well of MMP assay.
# Tox21 Assay Protocol Summary: 2,000 HepG2 cells in 5 uL/well were dispensed into black, clear-bottom 1536-well plates using a Multidrop Combi (Thermo Scientific) dispenser. The assay plates were incubated for an overnight at 37 C to allow cells to attach to the wells, followed by the transfer of 23 nL compound or DMSO vehicle by a pin tool (Kalypsys). The plates were incubated for 1 hr at 37 C and 5% CO2, followed by the addition of 5 uL of 2X m-MPI dye into each well using Flying Reagent Dispenser (Aurora Discovery) and then CellTiter-Glo reagent was added at 4 uL/well and incubated 30 min at room temperature. Then luminescence intensity was quantified on a ViewLux CCD-based plate reader.
# Potency is read from the fitted curve at half-maximal effect.
row,SMILES,Potency
1,ClC(Cl)=C(c1ccc(Cl)cc1)c1ccc(Cl)cc1,inactive
2,COc1cc(C=O)cc2c1[C@H](COC(N)=O)[C@]1(OC(C)=O)ON2C[C@H]2[C@@H]1N2C(C)=O,inactive
3,Cc1c(Cl)c(=O)oc2cc(OP(=O)(OCCCl)OCCCl)ccc12,inactive
4,BrC(Br)C(Br)(Br)Br,inactive
5,[Hg+2].[I-].[I-],48.6 µM (active)
6,FC(Cl)(Cl)Cl,inactive
7,N#CCCSCCC#N,inactive
8,O=C(O)c1cc[c]([Hg][Cl])cc1,inactive
9,CSCCCN=C=S,inactive
10,CN(C)[C@@H]1C(=O)C(C(N)=O)=C(O)[C@@]2(O)C(=O)C3=C(O)c4c(O)ccc(Cl)c4[C@@](C)(O)[C@H]3C[C@@H]12,inactive
11,CC[C@H](C)[C@H]1O[C@]2(C=C[C@@H]1C)C[C@@H]1C[C@@H](C/C=C(\C)[C@@H](O[C@H]3C[C@H](OC)[C@@H](O[C@H]4C[C@H](OC)[C@@H](O)[C@H](C)O4)[C@H](C)O3)[C@@H](C)/C=C/C=C3\CO[C@@H]4[C@H](O)C(C)=C[C@@H](C(=O)O1)[C@]34O)O2,inactive
12,c1ccc(OCC2CO2)cc1 (stereo not given),inactive
13,COc1ccc(/C(=C/C(=O)N2CCOCC2)c2ccc(Cl)cc2)cc1OC,inactive
14,CN(C)C1CSSSC1,inactive
15,CCCN(CCC)CCc1c[nH]c2ccccc12,inactive
16,[CH3][Hg][Cl],27.2 µM (active)
17,O=C1NCN(c2ccccc2)C12CCN(CC1COc3ccccc3O1)CC2 (stereo not given),inactive
18,O=C(NC(=O)c1c(F)cccc1F)Nc1cc(Cl)c(OC(F)(F)C(F)F)c(Cl)c1,inactive
19,O=C1c2ccccc2C(=O)C1C(=O)C(c1ccccc1)c1ccc(Cl)cc1 (stereo not given),61.1 µM (active)
20,CC(Cc1ccc(C(C)(C)C)cc1)CN1C[C@@H](C)O[C@@H](C)C1 (stereo not given in full),inactive

row,SMILES,Potency
1,CN(C)C(=S)S,inactive
2,CCCOCC(=Nc1ccc(Cl)cc1C(F)(F)F)n1ccnc1,30.6 µM (active)
3,O=c1ssc(Cl)c1Cl,61.1 µM (active)
4,c1ccc2c(c1)[nH]c1cnccc12,inactive
5,CN(C)CCc1c[nH]c2ccc(O)cc12,inactive
6,Clc1ccc(C(c2ccc(Cl)cc2)C(Cl)(Cl)Cl)cc1,inactive
7,Oc1ccc(C(c2ccc(O)cc2)(C(F)(F)F)C(F)(F)F)cc1,inactive
8,Clc1ccc(CSC(Cn2ccnc2)c2ccc(Cl)cc2Cl)cc1 (stereo not given),inactive
9,NNC(=O)c1ccccc1,inactive
10,COc1cc(N)c(Cl)cc1C(=O)NC1CN2CCC1CC2 (stereo not given),inactive
11,O=[N+]([O-])c1ccc2ccc3cccc4ccc1c2c34,inactive
12,CCc1nn(C)c(C(=O)NCc2ccc(C(C)(C)C)cc2)c1Cl,12.2 µM (active)
13,CCN(CC)C(=S)[S-].CCN(CC)C(=S)[S-].[Zn+2],inactive
14,O=C(O)COc1nc(Cl)c(Cl)cc1Cl,inactive
15,CC(C)(C)OO,inactive
16,CC(C)CCCCCOC(=O)c1ccccc1C(=O)OCCCCCC(C)C,inactive
17,CCCCCCCCc1ccc(O)cc1,15.4 µM (active)
18,CN(C)S(=O)(=O)N(SC(F)(Cl)Cl)c1ccccc1,61.1 µM (active)
19,Clc1ccc(COC(Cn2ccnc2)c2ccc(Cl)cc2Cl)cc1 (stereo not given),26.6 µM (active)
20,N#CC(Cl)Cl,inactive
